Screening results from PubChem.
S16 F2sN tox = Cell viability qHTS assay in S16 Pmp22-F2sN cells. S16 Pmp22-F2sN Schwann cells viability, CellTiter-Glo, 24 h. Potency, µM (top dose mostly 57.5 µM), actives largely listed as cytotoxic. actives 0.48% (n = 43,000). AID 1508642, 2021; also: nearly all actives have a fitted effect of over 65% in size
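S16 Schwann cells carrying the Pmp22-F2sN reporter, seeded in 1536-well format, were exposed to library compounds for 24 h at 37C. Viability was read as CellTiter-Glo luminescence after 15 min at room temperature.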
p53null 39C tox = qHTS Screen for Compounds that Selectively Target Cancer Cells with p53 Mutations: Cytotoxicity of p53 Null Cells at the Nonpermissive Temperature. H1299 p53-null (neo) cells, 39C, ATPlite viability, 24 h. Potency, µM (top dose mostly 46.1 µM), usual class: cytotoxic. actives 0.97% (n = 55,000); also: nearly all actives have a fitted effect of over 50% in size
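H1299 lung cancer cells, p53-null (H1299-neo) or expressing p53 A138V (H1299-p53A138V), were plated overnight at 37C, then exposed to compounds at up to 46 uM for 24 hr at 39C. Viability was read by ATP-based luminescence.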
p53null 32C tox = qHTS Screen for Compounds that Selectively Target Cancer Cells with p53 Mutations: Cytotoxicity of p53 Null Cells at the Permissive Temperature; H1299-neo p53 null cells, ATP luminescence, 24 h, 32C; Potency, µM (highest dose often 46.1 µM), hits mostly cytotoxic; actives 0.62% (n = 55,000); AID 903, 2007; also: nearly all actives have a fitted effect of over 55% in size
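Cells lacking p53 (H1299-neo) are plated at 600 per well and allowed to settle overnight at 37C. Test compounds (up to 46 uM) are added and held 24 hours at 32C, then ATP is quantified by luminescence.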
pS6 MEF inh = Acumen qHTS Assay for Inhibitors of the mTORC1 Signaling Pathway in MEF (Tsc2-/-, p53-/-) Cells: Sytravon. Tsc2-/- p53-/- MEF, phospho-rpS6 immunofluorescence/PI, 24 h. Potency, µM (highest dose often 38.3 µM), most hits filed as inhibitors. actives 0.78% (n = 44,000). AID 493208, 2011; also: nearly all actives have a fitted effect of over 50% in size
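Readout is phospho-S6 Alexa 488 signal normalized to PI per well, reported as % active cells with thresholds set from rapamycin (7.5 nM) and DMSO controls. Cells: Tsc2-/-, p53-/- MEFs, 24 hrs compound at 37 C; PI cell number serves as viability.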
PMP22 txn = Cell-based coincidence reporter assay to measure PMP22 gene transcription in S16 Pmp22-F2sN cells - Primary screen; actives 2% (n = 43,000); S16 Pmp22-F2sN Schwann cells (luciferase reporters placed in the Pmp22 gene), FLuc/NLuc coincidence luminescence, 24 h; Potency, µM (series often up to 57.5 µM), hits mostly inhibitors; AID 1508649, 2021; active = clear falling dose curves in both reporters; inconclusive = both reporters move, but less clearly or upward; inactive = either reporter flat; the % is the NLuc reporter signal
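Rat S16 Pmp22-F2sN cells, 500-1,000/well in phenol red-free DMEM + 10% FBS, compound-treated 24 h (37C, 5% CO2). Luminescence: FLuc read, Stop&Glo added, NLuc read.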
OvCa metastasis = Primary qHTS assay for Inhibitors of ovarian cancer metastasis using an organotypic tumor microenvironment (TME) model. Potency, µM (top dose mostly 45.8 µM), most hits filed as inhibitors. SKOV3ip1-GFP adhesion/invasion on 3D omental model, fluorescence. actives 0.1% (n = 46,000); also: nearly all actives have a fitted effect of over 65% in size
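Adhesion/invasion was scored as fixed GFP-labeled SKOV3ip1 cell counts (488/509 nm), normalized to DMSO and tomatine controls. Cancer cells in serum-free medium, with four compound doses (0.36-46 umol/L), sat 2 hr at RT then 16 hr at 37 C on a 48 hr fibroblast/mesothelial/ECM culture.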
Large screens that a line does not name were inactive. In the library only some 3.1% were active in any assay of this set; here they are far more common. Unless noted, calls follow the shape of the dose curve; as a rule, active = well fitted curve in the direction sought with a large enough effect; inconclusive = small, poorly fitted or top-dose-only effect, or another doubt; inactive = no such curve, though single readings can be large; an effect the other way counts as inactive or inconclusive.

N#C/C(=C/c1ccc(Cl)cc1Cl)c1nc2ccccc2c(=O)[nH]1	none
Cc1cccc(N2CCN(CCNC(=O)Nc3ccc(Cl)cc3)CC2)c1C	S16 F2sN tox inconclusive, p53null 39C tox inconclusive, p53null 32C tox inconclusive, pS6 MEF inh 18.5µM, PMP22 txn inconclusive, OvCa metastasis inconclusive
CCOc1ccc(-c2oc3cc(Cl)ccc3c(=O)c2O)cc1OC	p53null 39C tox 15.8µM, p53null 32C tox inconclusive, pS6 MEF inh inconclusive, PMP22 txn inconclusive
CN(c1ccccc1)S(=O)(=O)c1ccc(NC(=O)c2nc(S(C)(=O)=O)ncc2Cl)cc1	S16 F2sN tox 4.47µM, p53null 39C tox inconclusive, p53null 32C tox 22.4µM, pS6 MEF inh 1.17µM, PMP22 txn 2.12µM
COc1cc(NS(=O)(=O)c2ccc3[nH]c4c(c3c2)CCCCCC4)cc(OC)c1	pS6 MEF inh inconclusive, PMP22 txn inconclusive
COc1cccc(NC(=O)Nc2cc(-c3cn4cccnc4n3)ccc2OC)c1	p53null 39C tox 7.94µM, p53null 32C tox 15.8µM, PMP22 txn inconclusive
CCOc1ccc(C(=O)Nc2ccc3c(c2)OCCO3)cc1Br	p53null 39C tox 12.6µM, p53null 32C tox inconclusive
C=CCn1c(C)cc(C(=O)COC(=O)[C@@H](NC(=O)c2ccccc2Cl)C(C)C)c1C	p53null 32C tox 11.2µM (no result: S16 F2sN tox, p53null 39C tox, pS6 MEF inh, PMP22 txn, OvCa metastasis)
CCN(CC)c1ccc(NC(=O)CN2C(=O)c3cccnc3Oc3ccccc32)c(C)c1	none
CCC(C(=O)NC1CCCCC1)n1c(SCc2cccc(C)c2)nc2ccncc21 (stereo not given)	p53null 39C tox 7.94µM, p53null 32C tox 12.6µM, PMP22 txn inconclusive
CCc1ccc(OCC(=O)Nc2ncn[nH]2)c(Br)c1	p53null 39C tox 1.26µM, p53null 32C tox 2µM
COc1ccc(-n2c(=O)c3ccc(C(=O)NCc4ccc(C)cc4)cc3n(CC(=O)Nc3ccc(C)cc3)c2=O)cc1	p53null 39C tox inconclusive, p53null 32C tox inconclusive, pS6 MEF inh inconclusive, PMP22 txn inconclusive
CCCCCCCCCCCCCC(=O)N[C@H](CO)[C@H](O)c1ccc([N+](=O)[O-])cc1	none (no result: S16 F2sN tox, p53null 39C tox, p53null 32C tox, pS6 MEF inh, PMP22 txn)
CCOc1ccc(-c2cnc(NCc3ccc(C(F)(F)F)cc3)n2C)cc1	p53null 39C tox inconclusive, p53null 32C tox inconclusive, pS6 MEF inh 18.5µM, PMP22 txn inconclusive
COc1cccc(Nc2sc(C(=O)c3ccc(Cl)cc3)c(N)c2C(=O)NCc2ccc(C)cc2)c1	S16 F2sN tox inconclusive, pS6 MEF inh inconclusive, PMP22 txn 8.91µM
CCOc1ccc(C2=CC(c3cc(Br)ccc3F)n3ncnc3N2)cc1Cl (stereo not given)	none
N#Cc1ccc(Oc2ccc3c(c2)COB3O)cc1	none (no result: S16 F2sN tox, p53null 39C tox, p53null 32C tox, pS6 MEF inh, PMP22 txn)
Cc1ccc(Cn2c(CCNC(=O)c3cccc(C)c3)nc3ccccc32)cc1	none
CC(=O)c1cccc(NC(=O)c2ccc3c(c2)N(Cc2ccc(C)cc2)CCS3)c1	none
Cc1ccccc1OCc1ccc(-c2nc(C#N)c(NCCCN(C)C)o2)o1	S16 F2sN tox inconclusive, pS6 MEF inh 5.85µM, PMP22 txn inconclusive
Cn1nnnc1SCCNCc1ccccc1OCc1ccccc1F	p53null 32C tox inconclusive, PMP22 txn inconclusive
Cc1cc(CN2CCN(c3c(Br)cnc4nc(-c5ccc(N6CCN(C)CC6)cc5)[nH]c34)CC2)no1	none (no result: S16 F2sN tox, p53null 39C tox, p53null 32C tox, pS6 MEF inh, PMP22 txn)
CN(Cc1ccc(F)cc1)S(=O)(=O)c1nnc(NC(=O)c2ccccc2Cl)s1	none
Cc1ccc(-c2c(C)n3c4c(=O)n(C)c(=O)n(C)c4nc3n2CCO)cc1	S16 F2sN tox inconclusive, PMP22 txn 4.8µM
